Shown are actives, neighbours in structure and some others; about 5.8% of the full set was active somewhere.
SW480 rerep: induces DNA re-replication in SW480 colon adenocarcinoma cells. Potency, µM (highest dose often 46.1 µM), hits mostly activators. SW480 DNA re-replication, Hoechst DNA content imaging, 48 h. 340,000 tested, 1.8% active. AID 624297; also: nearly all actives have a fitted effect of over 55% in size
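250 cells/well; 23 nL cpd via pin tool; 48 hr, 37 C, 5% CO2; Hoechst 40 min; imager read of total nuclear intensity, ex 405/em 500-530 nm.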
MCF10A rerep: induces DNA re-replication in MCF 10a normal breast cells. Potency, µM (titrated, usually from 46.1 µM), hits mostly activators. MCF 10A DNA re-replication, Hoechst nuclear intensity, 48 h. 350,000 tested, 2.9% active; also: nearly all actives have a fitted effect of over 50% in size
KB-3-1 cytotox: kills parental KB-3-1 adenocarcinoma cells | 400,000 tested, 1.4% active | KB-3-1 viability, CellTiter-Glo ATP luminescence, 72 h | Potency, µM (highest dose often 46.1 µM), most hits filed as cytotoxic; also: nearly all actives have a fitted effect of over 60% in size
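Parental KB-3-1 viability, qHTS format: 72 h compound exposure, 37 °C; CellTiter-Glo; media-only wells and DMSO plates as controls; concentration-effect fits on corrected data.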
KB-V1 cytotox: kills drug-selected multidrug resistant KB-V1 cells; 400,000 tested, 3.4% active; Potency, µM (highest dose often 46.1 µM), most hits filed as cytotoxic; AID 1347076; KB-V1 MDR cells viability, CellTiter-Glo, 72 h; also: nearly all actives have a fitted effect of over 60% in size
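Cytotoxicity via CellTiter-Glo luminescence after 72 h compound exposure at 37 degrees C. Cells: drug-selected KB-V1 line, DMEM phenol-red free plus 10% FBS. Compounds tested at multiple concentrations; normalized data fitted to concentration-effect curves.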
PINK1 expr mod: modulators of PINK1 expression; PINK1 immunofluorescence, high-content cytometry, 24 h; 410,000 tested, 0.2% active; Potency, µM (series often up to 76.6 µM), actives largely listed as activators; active = well fitted activation curve with a large enough effect; inconclusive = small, poorly fitted or top-dose-only effect; cell line not stated here; also: nearly all actives have a fitted effect of over 65% in size
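Compound titrations (5 concentrations, 24 h) on a stable cell line; DMSO and CCCP controls. Endpoint: fixed-cell PINK1 immunofluorescence with mitochondrial, cell and nuclear markers, scanned by microplate cytometer.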
ALOX12 inh: ALOX12 (human) lipoxygenase inhibition; P18054; Potency, µM (series often up to 108 µM), actives largely listed as inhibitors; AID 1671190; 580,000 tested, 1.1% active; purified 12hLO, xylenol orange hydroperoxide absorbance
Target sequence (P18054 whole entry, looked up): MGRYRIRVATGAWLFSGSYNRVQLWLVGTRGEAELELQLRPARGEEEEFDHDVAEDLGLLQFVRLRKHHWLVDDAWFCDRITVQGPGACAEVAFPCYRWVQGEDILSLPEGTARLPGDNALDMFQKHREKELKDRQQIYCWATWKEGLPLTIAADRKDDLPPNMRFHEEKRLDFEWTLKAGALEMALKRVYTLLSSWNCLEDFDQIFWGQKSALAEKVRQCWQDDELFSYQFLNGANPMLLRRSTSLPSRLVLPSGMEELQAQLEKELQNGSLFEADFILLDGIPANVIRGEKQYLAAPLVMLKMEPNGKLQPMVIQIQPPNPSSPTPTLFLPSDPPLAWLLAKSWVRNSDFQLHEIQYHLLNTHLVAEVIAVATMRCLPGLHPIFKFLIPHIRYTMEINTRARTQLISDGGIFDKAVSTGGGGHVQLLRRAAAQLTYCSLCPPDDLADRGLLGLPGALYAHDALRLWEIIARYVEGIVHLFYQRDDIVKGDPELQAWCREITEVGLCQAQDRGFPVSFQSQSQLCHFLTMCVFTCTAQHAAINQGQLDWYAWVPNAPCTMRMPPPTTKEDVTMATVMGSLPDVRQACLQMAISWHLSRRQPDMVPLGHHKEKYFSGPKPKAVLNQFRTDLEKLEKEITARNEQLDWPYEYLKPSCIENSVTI
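Hydroperoxide product was detected by ferrous iron/xylenol orange as the 573 to 405 nm absorbance ratio. Arachidonic acid at 40 uM (final) was turned over for 30 min at room temperature by 150 nM human 12hLO, pH 7.0 Hepes buffer, after 15 min compound preincubation.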
Of the large screens only hits and unclear results are named; the others gave an inactive call; ! = not active in a repeat. Unless noted, calls follow the shape of the dose curve; as a rule, active = well fitted curve in the direction sought with a large enough effect; inconclusive = small, poorly fitted or top-dose-only effect, or another doubt; inactive = no such curve, though single readings can be large; an effect the other way counts as inactive or inconclusive.

COC(=O)c1ccc(NC(=O)CSC2=Nc3ccccc3C3CC=NN23)cc1 (stereo unspecified)	KB-V1 cytotox 16µM (no result: ALOX12 inh)
O=C(c1c(F)cccc1F)N1CCCC(c2nc(-c3cccs3)no2)C1 (stereo unspecified)	none
CCC(CC)C(O)(C#Cc1ccccc1)c1ccccc1 (stereo unspecified)	none (no result: SW480 rerep, MCF10A rerep, KB-3-1 cytotox, KB-V1 cytotox, PINK1 expr mod)
CCc1ccccc1NC(=O)CNC(=O)Cn1c(=O)n(CC)c2ccccc21	none (no result: SW480 rerep, MCF10A rerep, KB-3-1 cytotox, KB-V1 cytotox, PINK1 expr mod)
Cc1cccc(CN2C(=O)N/C(=C/c3ccc(C)s3)C2=O)c1	SW480 rerep inconclusive, MCF10A rerep 7.3µM, KB-3-1 cytotox 23µM, KB-V1 cytotox 15µM
COc1cccc(NC(=O)Nc2nc(-c3ccc(OC)c(OC)c3)cs2)c1	MCF10A rerep 20.6µM, KB-3-1 cytotox 18.4µM, KB-V1 cytotox inconclusive
O=C(CSc1nc2ccccc2c(=O)[nH]1)Nc1ccc([N+](=O)[O-])cc1	SW480 rerep inconclusive, MCF10A rerep inconclusive, KB-3-1 cytotox inconclusive, KB-V1 cytotox inconclusive, PINK1 expr mod inconclusive
Cc1ccc(S(=O)(=O)C(C#N)c2nc3ccccc3nc2N2CC(C)OC(C)C2)cc1C (stereo unspecified)	SW480 rerep inconclusive, MCF10A rerep 15µM, PINK1 expr mod inconclusive
CCOc1ccc(-c2nc(CNC(=O)NC3CCCC3)c(C)o2)cc1	none (no result: SW480 rerep, MCF10A rerep, KB-3-1 cytotox, KB-V1 cytotox, PINK1 expr mod)
CCOc1cccc(CN2CCC(n3nccc3NC(=O)C3CCCC3)CC2)c1	KB-V1 cytotox 16.4µM
COc1ccc(-c2nc3cnccn3c2NCc2ccccc2)cc1SC1CCCCC1	SW480 rerep inconclusive, MCF10A rerep 12µM (no result: ALOX12 inh)
Cc1occc1C(=O)N/N=C/c1ccc(-c2ccccc2)cc1	KB-3-1 cytotox 21µM, KB-V1 cytotox 13µM
COc1ccc([C@H]2C[C@@H](O)[C@@H](O)[C@@H]2NC(=O)c2cc3ccccc3s2)cc1	none (no result: SW480 rerep, MCF10A rerep, KB-3-1 cytotox, KB-V1 cytotox, PINK1 expr mod)
COc1ccc(NC(=O)CSCC(=O)N(C)Cc2ccc(Cl)c(Cl)c2)cc1	none
O=C(NNC(=O)C1CCCC1)c1ccc(CSc2ccc(Cl)cc2)cc1	none (no result: SW480 rerep, MCF10A rerep, KB-3-1 cytotox, KB-V1 cytotox, PINK1 expr mod)
O=C(c1cc(F)ccc1Cl)N1CCC2(CC1)N(c1ccccc1)C(=O)CS2(=O)=O	none (no result: SW480 rerep, MCF10A rerep, KB-3-1 cytotox, KB-V1 cytotox, PINK1 expr mod)
Cc1nnnn1/C(=C\c1ccccc1)C(=O)OCC(=O)NC1CCCCC1	SW480 rerep 23µM, MCF10A rerep inconclusive
CCCCNc1c(-c2ccc(OC)c(SC3CCCCC3)c2)nc2ccc(Cl)cn12	MCF10A rerep 21µM, ALOX12 inh inconclusive
Cc1ccc(C)c2[nH]c(=O)c(CN(Cc3ccc4c(c3)OCO4)Cc3nnnn3Cc3ccco3)cc12	SW480 rerep inconclusive, MCF10A rerep inconclusive, ALOX12 inh inconclusive
Cc1ccccc1OCC(O)CN1CCN(CCN2C(=O)c3cccc4cccc(c34)C2=O)CC1 (stereo unspecified)	KB-3-1 cytotox inconclusive, KB-V1 cytotox inconclusive
Cc1ccc(C)c(Sc2ccc(NC(=O)CCN3C(=O)NC4(CCCC4)C3=O)cc2)c1	MCF10A rerep 23.1µM, ALOX12 inh inconclusive
COc1ccc(-n2nc3cc(C)c(N)cc3n2)cc1Cl	SW480 rerep 15µM, MCF10A rerep 3.3µM, ALOX12 inh 8.9µM
O=C(OCC(=O)N1CCN(C(=O)c2ccco2)CC1)c1cc(-c2ccccc2)nc2ccccc12	MCF10A rerep inconclusive
O=C(N1CCOCC1)N1CCCC(c2nc(-c3cccs3)no2)C1 (stereo unspecified)	KB-V1 cytotox 15µM
COc1cccc(C(=O)SC2=NCCS2)c1	MCF10A rerep 14.6µM, ALOX12 inh inconclusive (no result: PINK1 expr mod)
COCCNC(=O)[C@H](CSCc1ccccc1)N1Cc2ccccc2C1=O	KB-V1 cytotox 9.2µM
COc1ccc(OC(C)C(=O)Nc2ccc(Br)cc2C)cc1 (stereo unspecified)	none (no result: SW480 rerep, MCF10A rerep, KB-3-1 cytotox, KB-V1 cytotox, PINK1 expr mod)
COc1ccc(OC)c(-n2c(-c3cccc(C)c3)n[nH]c2=S)c1	ALOX12 inh 35µM
CCCCn1cnc2c(c1=O)c1nc3ccccc3nc1n2Cc1ccc2c(c1)OCO2	ALOX12 inh 7.9µM
CN1CC(=O)N(C2CCNC2)Cc2c(NCc3ccccn3)ncnc21 (stereo unspecified)	none (no result: SW480 rerep, MCF10A rerep, KB-3-1 cytotox, KB-V1 cytotox, PINK1 expr mod)
Cc1ccc(C2=CSC3=NCCN23)cc1	MCF10A rerep 7.3µM
CC1CCC(NC(=O)C2CC=CCC2)CC1 (stereo unspecified)	none (no result: SW480 rerep, MCF10A rerep, KB-3-1 cytotox, KB-V1 cytotox, PINK1 expr mod)
Cc1ccc(C(CNC(=O)c2ccc(NC(=O)OC(C)(C)C)cc2)N2CCOCC2)o1 (stereo unspecified)	none (no result: SW480 rerep, MCF10A rerep, KB-3-1 cytotox, KB-V1 cytotox, PINK1 expr mod)
Cc1cc(NS(=O)(=O)c2ccc(NC(=S)NCc3ccccc3)cc2)no1	ALOX12 inh 45µM

Screening results deposited in PubChem by National Center for Advancing Translational Sciences (NCATS).
